About 83,000 compounds went through this panel and 20% of them were active in at least one assay; those are over-represented in the sample as a whole.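 Percent growth is the endpoint: 0 to 100 indicates growth inhibition (40 means 60% inhibition), 0 means no net growth, and negative values indicate cell death.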 The source made the active and inactive calls.
These molecules were tested on A498 renal (assay: NCI-60 one-dose screen, 48 h (100 = growth as untreated, 0 = no growth, -100 = all killed)). Settings: 10 µM unless noted.
Experimental: Growth inhibition of the A498 human tumor cell line is measured as a screen for anti-cancer activity. Cells are grown in 96 well plates and exposed to the test compound for 48 hours. Compounds are tested at a single concentration, which is 10^-5 M for most compounds. The reported endpoint is percent growth (GI% or GIPRCNT), where numbers from 0 - 100% represent growth inhibition, and numbers from -100% - 0 represent cell death. For example, a value of 40 represents 60% growth inhibition. A value of 0 means no net growth occurred over the course of the experiment. A value of -40 indicates 40% of cells at the beginning of the experiment died by the end of the experiment. A value of -100 means all cells are dead at the end of the experiment.
NCI-60 Human Tumor Cell Lines Screen was performed using the standard one-dose NCI protocol, which is described in more detail at https://dtp.cancer.gov/discovery_development/nci-60/default.htm.
Compounds with GIPRCNT values below 10 were considered active. Activity score was based on GIPRCNT using the following formula: […]
Score is 0 for GIPRCNT values of 100 or above, 50 for GIPRCNT values of 0, and 100 for GIPRCNT values of -100.

| SMILES | growth |
| --- | --- |
| COc1ccc(-c2nc3ccc(-c4nnc(SCC(=O)Nc5ccc(C(C)=O)cc5)o4)cc3[nH]2)cc1 | 110% (inactive) |
| Cc1cc(=O)oc2cc(OCCCOc3ccc(/C=C/C(=O)Nc4ccc(Cl)cc4)cc3)ccc12 | 57.7% (inactive) |
| Clc1ccc2oc3c(NCCCN4CCOCC4)c4ccccc4nc3c2c1 | -2.14% (active) |
| CC(=O)c1ccc(Nc2nc(SC(C)C)nc(-c3ccccc3)c2C#N)cc1 | 42.3% (inactive) |
| [Cl][Ru].c1ccc(-c2cccc(-c3ccccn3)n2)nc1.c1ccc(-c2ccnc3c2ccc2c(-c4ccccc4)ccnc23)cc1 | 54.9% (inactive) |
| COc1cccc(N2CCN(c3ncnc4c3[nH]c3ccc(F)cc34)C[C@@H]2C)c1 | -23.1% (active) |
| O=C1Nc2ccc(Cl)cc2/C1=C/c1ccc(OCC(=O)c2ccc(Br)cc2)cc1 | 107% (inactive) |
| COc1ccc(-c2nc3ccc(-c4nnc(SCC(=O)Nc5ccc(C(=O)/C=C/c6ccc(Cl)cc6)cc5)o4)cc3[nH]2)cc1OC | 100% (inactive) |
| CCCCCCNC(=O)Oc1ccc(/C(=C(/C)c2ccccc2)c2ccc(OCCN3CCCCCC3)cc2)cc1 | 78.7% (inactive) |
| CCN1CCN(S(=O)(=O)c2oc(-c3ccc(Cl)cc3)nc2C#N)CC1 | 93.2% (inactive) |
| O=C1Nc2ccccc2Oc2ccc(S(=O)(=O)CC3CO3)cc21 (stereo not given) | 102% (inactive) |
| CN(C)c1ccc(/C=c2\sc3nc4ccccc4n3c2=O)cc1 | 85.1% (inactive) |
| CS(=O)(=O)c1ccc(-c2nc3ccccn3c2/C=N/Nc2nc(-c3ccc(Cl)cc3)cs2)cc1 | 79.9% (inactive) |
| N#Cc1nc(-c2ccccc2)oc1S(N)(=O)=O | 83.1% (inactive) |
| CCN1C(=S)N(CC)C2C1N=C(SC)N2/N=C/C=C/c1ccccc1[N+](=O)[O-] (stereo not given) | 111% (inactive) |
| Cn1cc(-c2cc(N)n3nc(-c4cn(C)c5ccc(Cl)cc45)cc3n2)c2cc(Cl)ccc21 | 73.1% (inactive) |
| COc1ccc(/C=N/Nc2ccnc3cc(Cl)ccc23)cc1Cl | 36.7% (inactive) |
| COc1ccc(C(=O)c2cc(C(=O)/C=C/c3c(Cl)cccc3Cl)c3cc(C)ccn23)cc1 | 86.4% (inactive) |
| Nc1cc(-c2c[nH]c3ccc(F)cc23)nc2cc(-c3c[nH]c4ccc(F)cc34)nn12 | 67.8% (inactive) |
| CN1C(=S)N(C)C2C1NN=C1SC(c3ccccc3)=CC(=O)N12 (stereo not given) | 103% (inactive) |

| SMILES | growth |
| --- | --- |
| CC(C)(O)c1cncc(-c2ccc3ncnc(N4CCc5cc(F)c(Cl)cc54)c3c2)c1 | -39.6% (active) |
| CN(C)CCCOc1c2ccc(Cl)cc2nc2c1oc1ccc(Cl)cc12 | -6.7% (active) |
| COc1cc2nc(-c3ccc(Cl)cc3)cc(OCCCNCC3CCCO3)c2cc1OC (stereo not given) | 47.9% (inactive) |
| O=C(CCN1C(=O)/C(=C/c2ccccc2F)SC1=S)N1CCOCC1 | 111% (inactive) |
| CC(=O)Oc1ccccc1C(=O)Nc1ccc(C(=O)/C=C/c2ccncc2)cc1 | 100% (inactive) |
| Fc1ccc(-c2cc3nc(C(Cl)Cl)nc(-c4ccccc4)n3n2)cc1 | -59.9% (active) |
| O=C1c2c(c3c4cccnc4[nH]c3c3ccc4ccccc4c23)C(=O)N1CCO | 57% (inactive) |
| COc1ccc(Cc2nn(CC(=O)N/N=C/c3ccc(Cl)cc3)c(=O)c3c(C)noc23)cc1 | 90.5% (inactive) |
| Cc1nc(-c2cc3ccccc3oc2=O)ccc1C(=O)/C=C/c1ccc(Cl)c(Cl)c1 | 93.8% (inactive) |
| O=C1C2=C(C(=O)c3c(O)cccc31)C(c1ccco1)c1sc(=O)[nH]c1S2 (stereo not given) | 17.1% (inactive) |
| COc1cccc(-c2nn(-c3ccccc3)cc2-c2ccnc(N3CCN(C(=O)Nc4ccc(F)cc4)CC3)c2)c1 | 56.9% (inactive) |
| N[C@@H](Cc1cn(-c2ccnc3ccccc23)nn1)C(=O)O | 110% (inactive) |
| Cc1nc2cnc(N)c(C#Cc3cncc(C(=O)Nc4ccc(Cl)c(C(F)(F)F)c4)c3)c2nc1C | 55.4% (inactive) |
| COc1ccc(NC2=CC(=O)C(C)=C(C)C2=O)cc1 | 84.4% (inactive) |
| CC(C)(C)Nc1nc2c(OCCc3ccccc3)cccn2c1-c1ccccc1Cl | -23% (active) |
| O=C(NNc1nc2cc(F)ccc2n2c(CN3CC4(COC4)C3)ccc12)c1cnccn1 | -6.2% (active) |
| C[C@@H](Nc1c(C#N)cnc2ccc(-c3cnc(N)nc3)cc12)c1ccccc1 | -37.8% (active) |
| Cc1ccc(C(=O)Nc2cccc(C(F)(F)F)c2)cc1Nc1nc(-c2cnccn2)nc2c1cnn2C | 53.9% (inactive) |
| COc1ccc([C@@H]2c3[nH]c4ccccc4c3CC3C(=O)N(C4CCN(Cc5c(F)cccc5F)CC4)CC(=O)N32)c(OC)c1 (stereo not given in full) | 29.4% [5.26 µM] (inactive) |
| COc1cc(-c2ccc3ncnc(NC(C)c4ccccc4)c3c2)cnc1OC (stereo not given) | -14.9% (active) |
